Compound activity as filed in PubChem BioAssay.
NIH3T3 tox = Cytotoxic Profiling in NIH 3T3 Cell Line of Diverse Libraries Using Quantitative High-Throughput Screening | 94,000 compounds, 4.3% hits | NIH 3T3 viability, CellTiter-Glo ATP luminescence, 48-72 h | Potency, µM (doses to about 96.7 µM), most hits filed as inhibitors; also: nearly all actives have a fitted effect of over 55% in size
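First NIH 3T3 cells are plated at 400 cells/well; next compound is pinned in; then plates incubate 48 or 72 hr at 37 °C; finally CellTiter-Glo is added and luminescence read after 10 min.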
HEK cytotox = Cytotoxic Profiling in HEK 293 Cell Line of Diverse Libraries Using Quantitative High-Throughput Screening; HEK 293 viability, ATP luminescence (CellTiter-Glo), 48-72 h; Potency, µM (top dose mostly 115 µM), usual class: inhibitors; 94,000 compounds, 6.6% hits; AID 1345083, 2018; also: nearly all actives have a fitted effect of over 60% in size
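Viability of HEK 293 cells, plated at 250 cells/well, was judged by cellular ATP after compound treatment for 48 or 72 hr. Luminescence was imaged 10 min after CellTiter-Glo addition at room temperature.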
hNpr1 antagonist = Natriuretic polypeptide receptor (hNpr1) antagonism - Primary qHTS. 76,000 compounds, 1.6% hits. Potency, µM (top dose mostly 46.3 µM), actives largely listed as inhibitors. HEK293 hNpr1 GloSensor cGMP, ANP-stimulated luminescence. Atrial natriuretic peptide receptor 1 (Homo sapiens), P16066; calls by dose curve; also: nearly all actives have a fitted effect of over 60% in size
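Compound pre-incubated 30 min at room temperature on GloSensor-loaded HEK293 cells stably carrying hNpr1 and the pGS-40F cGMP biosensor. Stimulation uses hNppA at 0.1 nM final; luminescence is taken at baseline and 20 min post-agonist.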
GPT2 inhibitor = Primary qHTS assay for inhibitors of Glutamate pyruvate transaminase 2 (GPT2) | 100,000 compounds, 0.25% hits | AID 1671188, 2021 | Recombinant GPT2, coupled pyruvate oxidase/HRP Amplex Red fluorescence | Potency, µM (highest dose often 57.7 µM), actives largely listed as inhibitors; also: nearly all actives have a fitted effect of over 60% in size
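Fluorescence of coupled pyruvate oxidase/HRP/Amplex Red system (50uM Amplex, 30 min, dark) reports pyruvate formed by GPT2. Enzyme reaction: 10ng/uL GPT2, 2mM L-alanine, 250uM a-KG, 30 min room temperature, pH 7.5; 50uM AOA control.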
FLuc inh = Firefly luciferase inhibition profiling of diverse chemical library using quantitative high-throughput screening; Luciferin 4-monooxygenase (Photinus pyralis), P08659; purified P. pyralis luciferase, luminescence, biochemical; Potency, µM (highest dose often 115 µM), most hits filed as inhibitors; 76,000 compounds, 2.5% hits; AID 1347043, 2019; also: nearly all actives have a fitted effect of over 65% in size
Target sequence (P08659 whole entry, looked up): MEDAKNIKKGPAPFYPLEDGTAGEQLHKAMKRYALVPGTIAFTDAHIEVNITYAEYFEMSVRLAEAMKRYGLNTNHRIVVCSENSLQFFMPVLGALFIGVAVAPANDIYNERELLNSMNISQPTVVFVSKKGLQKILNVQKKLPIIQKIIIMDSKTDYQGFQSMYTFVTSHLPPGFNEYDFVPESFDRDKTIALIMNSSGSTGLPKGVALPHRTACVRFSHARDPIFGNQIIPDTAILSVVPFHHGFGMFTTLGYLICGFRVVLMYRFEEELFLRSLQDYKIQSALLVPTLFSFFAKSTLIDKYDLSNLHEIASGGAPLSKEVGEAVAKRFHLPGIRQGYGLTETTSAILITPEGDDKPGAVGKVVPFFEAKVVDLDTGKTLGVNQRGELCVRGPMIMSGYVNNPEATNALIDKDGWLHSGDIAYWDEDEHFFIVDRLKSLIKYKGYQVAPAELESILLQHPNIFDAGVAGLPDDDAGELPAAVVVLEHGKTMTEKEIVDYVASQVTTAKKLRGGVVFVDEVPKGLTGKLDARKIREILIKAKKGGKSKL
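Purified P. pyralis luciferase (10nM final) in 50mM Tris acetate pH 7.5, 10mM Mg acetate, 0.01% Tween-20, 0.05% BSA with 10uM D-luciferin and 10uM ATP. Compounds titrated qHTS. Luminescence imaged on CCD.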
Each line names hits and unclear results; the compound was inactive in the other large screens. This is a sample that favours compounds with a hit; in the whole collection about 10% have one here. Unless noted, calls follow the shape of the dose curve; as a rule, active = well fitted curve in the direction sought with a large enough effect; inconclusive = small, poorly fitted or top-dose-only effect, or another doubt; inactive = no such curve, though single readings can be large; an effect the other way counts as inactive or inconclusive.

Cc1cc(C)cc(C(=O)NC2CCN(c3cc(-c4ccc(F)cc4)[nH]n3)C2)c1 (configuration not stated)	NIH3T3 tox 45µM, HEK cytotox inconclusive
CCN1C(=O)CN(C(=O)c2cccc(C)c2)CC12CCOCC2	none
NC(=O)Cc1c[nH]c2ncc(-c3cccc(N4CCOCC4)c3)cc12	NIH3T3 tox 100µM, GPT2 inhibitor inconclusive
O=C(NCc1ccc2c(c1)OCO2)C1CCCCN1Cc1ccc(-c2ccsc2)cc1 (configuration not stated)	NIH3T3 tox 13µM, HEK cytotox 22µM (no result: hNpr1 antagonist, FLuc inh)
O=C(c1ccc(F)cc1)N1Cc2[nH]cnc2C[C@H]1c1nc(-c2ccc3c(c2)OCO3)no1	NIH3T3 tox inconclusive, HEK cytotox inconclusive, FLuc inh 31.6µM
COc1ccc(C(=O)N2CCN(Cc3ccc(=O)n(C)c3)CC2)cc1F	FLuc inh 40µM
O=C(NCc1cccc(-c2ccccc2)c1)C1CC(=O)N(C2CC2)C1 (configuration not stated)	none
Cc1ccc2nc([C@H]3CCN(C4CCC4)C3)[nH]c2c1	NIH3T3 tox inconclusive, HEK cytotox inconclusive, hNpr1 antagonist inconclusive, FLuc inh inconclusive
COc1ccccc1-c1cn2c(n1)CO[C@@H](CNCc1ccc(F)cc1)C2	NIH3T3 tox inconclusive, HEK cytotox 71µM
Cc1ccc(C(=O)N2CCC3(CC2)C(=NC2CCCCC2)NC(=O)N3c2cc(F)cc(F)c2)cc1	NIH3T3 tox 31.6µM (no result: hNpr1 antagonist, FLuc inh)
CCCNC(=O)c1coc(COc2ccc3c(c2)C(c2ccc(F)cc2)N(C(=O)C(C)C)CC3)n1 (configuration not stated)	NIH3T3 tox 22µM, HEK cytotox inconclusive
Cn1ccc2c(C(=O)NCCc3cnc[nH]3)nc(-c3cccnc3)cc21	NIH3T3 tox 44.7µM
CCOC(=O)CCNC(=O)N1CCC(Cc2noc(-c3ccncc3)n2)C1 (configuration not stated)	none
CC(C)(C)C(=O)N1CCC(c2nn(-c3ccccc3)c(=O)[nH]2)CC1	HEK cytotox inconclusive, FLuc inh 50µM
CN1C(=O)[C@@H]2C[C@@H](CN2C2CCCC2)Oc2ccccc21	NIH3T3 tox inconclusive, HEK cytotox inconclusive
COc1ccc(-c2noc([C@@H]3C[C@H](NS(=O)(=O)c4ccccc4)CN3C)n2)cc1	NIH3T3 tox inconclusive, HEK cytotox 89µM
Cc1ccccc1C(=O)N1CCc2nc(-c3ccccc3)nc(-c3ccc(Cl)cc3)c2C1	NIH3T3 tox inconclusive, HEK cytotox inconclusive
CN(C)Cc1cc(C[C@@H]2C[C@H](N(Cc3ccco3)Cc3ccco3)C2(C)C)no1	NIH3T3 tox 79µM, HEK cytotox 71µM
COc1ccc(Nc2ccnc(N3CCN(C(=O)c4ccccc4Cl)CC3)n2)cc1	NIH3T3 tox inconclusive, HEK cytotox 40µM (no result: hNpr1 antagonist, FLuc inh)
COc1ccc(CNC(=O)C[C@@H]2CCNC[C@@H]2Cc2cc(COc3ccccc3)on2)cc1	NIH3T3 tox 25µM, HEK cytotox inconclusive
O=C(c1ccc(F)cc1)N1CCC(C(=O)N2CCC(c3nc4ncccc4[nH]3)C2)CC1 (configuration not stated)	none (no result: hNpr1 antagonist, FLuc inh)
COc1cccc(-c2ccc(CN3CCCC3C(=O)NCc3ccccc3)cc2)c1 (configuration not stated)	NIH3T3 tox 40µM, HEK cytotox 40µM, GPT2 inhibitor inconclusive (no result: hNpr1 antagonist, FLuc inh)
COc1ccc(C2(C(=O)N3CCN(Cc4ccccc4)CC3)CCOCC2)cc1	none (no result: hNpr1 antagonist, FLuc inh)
Cc1cc(C)nc(N2CCC(COc3ccc4c(cnn4CCC(=O)O)c3)CC2)n1	HEK cytotox inconclusive
Cc1ccc(CN2Cc3[nH]cnc3C[C@H]2C(=O)NCc2ccc(C(F)(F)F)cc2)cc1	NIH3T3 tox 100µM, HEK cytotox 71µM
COc1ccc(NC(=O)Nc2cccn3nc(C)nc23)cc1	NIH3T3 tox inconclusive, HEK cytotox inconclusive, GPT2 inhibitor inconclusive, FLuc inh 18µM
O=C(NCCC1CCCCC1)c1ccc2nccn2c1	NIH3T3 tox inconclusive, HEK cytotox 50µM, FLuc inh inconclusive
Oc1cccc(-c2cc3c(cn2)NCCN(Cc2ccccc2)C3)c1	NIH3T3 tox inconclusive, HEK cytotox inconclusive
Cc1cccc(OC2CN(C(=O)c3ccc(CCC(C)(C)O)cc3)C2)c1	NIH3T3 tox inconclusive, HEK cytotox inconclusive
